Test [1] in a line: ATG_PBREM_CIS: Attagene CIS-FACTORIAL HepG2 Assay for human Phenobarbital-responsive Enhancer Module (PBREM) (AID 2282955). The following applies: HepG2 PBREM cis-reporter, Attagene multiplexed transcription; actives raise or lower the signal. In short, it runs like this: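 Endogenous transcription factors in human liver HepG2 cells drive a PBREM cis-element reporter, whose transcript level after 24 h treatment is quantified by RT-PCR with capillary electrophoresis; activity fitted in both directions against DMSO.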

For test [2], the target named is Paired box protein Pax-6 (Homo sapiens) (UniProt P26367). As to the kind of experiment: ATG_Pax6_CIS: Attagene CIS-FACTORIAL HepG2 Assay for human Paired Box 6 (PAX6) (AID 2282956). To be noted: HepG2 CIS-FACTORIAL PAX6 reporter transcription, RNA readout; actives raise or lower the signal. In short, it runs like this:
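Transient MRTU transfection of HepG2 → compound exposure 24 h → TriZol RNA, oligo(dT) RT → PCR, 6-FAM primer extension, HpaI cut → capillary electrophoresis; activity fitted both directions against DMSO.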

Test [3] is described as follows: ATG_PXRE_CIS: Attagene CIS-FACTORIAL HepG2 Assay for human Pregnane X Receptor Element (PXRE) (AID 2282957). The following applies: HepG2 Attagene CIS-FACTORIAL PXRE reporter, mRNA; actives raise or lower the signal. In short, it runs like this: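 Cells: HepG2, transiently transfected reporter units under cis promoter control. Exposure: 24 h. Detection: reporter mRNA via RT-PCR/CE fluorescence; bidirectional fitting, DMSO-referenced.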

The nature of test [4]: ATG_PPRE_CIS: Attagene CIS-FACTORIAL HepG2 Assay for human Peroxisome Proliferator-activated Response Element (PPRE) (AID 2282958). To be noted: HepG2 PPRE cis-element reporter, Attagene transcription factor profiling; actives raise or lower the signal. Summed up: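 HepG2, transient MRTU transfection (cis promoter elements, endogenous TFs). 24 h dosing. RNA → oligo(dT) RT → PCR → 6-FAM primer extension → HpaI digest → CE. Bidirectional fit vs DMSO.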

The nature of test [5]: ATG_RORE_CIS: Attagene CIS-FACTORIAL HepG2 Assay for human RAR-related Orphan Receptor Element (RORE) (AID 2282959). The following applies: HepG2 Attagene cis-factorial RORE reporter, mRNA; actives raise or lower the signal. Summed up: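 Transient MRTU transfection of human HepG2 liver cells (FuGene 6); 24 h compound exposure; TriZol RNA, oligo(dT) RT, PCR, FAM labeling, HpaI cut, CE fragment analysis. DMSO = negative control/baseline.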

Test [6] in a line: ATG_Sox_CIS: Attagene CIS-FACTORIAL HepG2 Assay for human SRY-box transcription factor (SOX) (AID 2282960). To be noted: HepG2 Attagene cis-factorial SOX reporter, mRNA; actives raise or lower the signal. Summed up: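 Endogenous factor activity in human liver HepG2 cells carrying transfected cis-regulated reporter units. RNA taken 24 h post-dose, reverse-transcribed, PCR-amplified and sized by capillary electrophoresis. Gain or loss of signal fitted relative to DMSO.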

Test [7] has as its target Transcription factor Sp1 (Homo sapiens) (UniProt P08047). The test can be described thus: ATG_Sp1_CIS: Attagene CIS-FACTORIAL HepG2 Assay for human Specificity Protein 1 (Sp1) (AID 2282961). To be noted: HepG2 Sp1 cis-reporter transcription, actives raise or lower the signal. Summed up: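 Transient MRTU-transfected HepG2, 24 h compound exposure. Total RNA → oligo(dT) RT → PCR of reporter → 6-FAM primer extension → HpaI digest → CE. Endpoint fitted both directions vs DMSO.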

Test [8] deals with Signal transducer and activator of transcription 3 (Homo sapiens) (UniProt P40763). The test can be described thus: ATG_STAT3_CIS: Attagene CIS-FACTORIAL HepG2 Assay for human Signal Transducer and Activator of Transcription 3 (STAT3) (AID 2282963). To be noted: HepG2, Attagene cis-factorial STAT3 reporter transcription; actives raise or lower the signal. In short, it runs like this: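 Transcript-level reporter assay. HepG2 transient MRTU transfection, 24 h exposure, fluorescence detection after RT-PCR and CE; DMSO baseline.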
Sequence of Signal transducer and activator of transcription 3 (Homo sapiens) (P40763 whole entry, looked up): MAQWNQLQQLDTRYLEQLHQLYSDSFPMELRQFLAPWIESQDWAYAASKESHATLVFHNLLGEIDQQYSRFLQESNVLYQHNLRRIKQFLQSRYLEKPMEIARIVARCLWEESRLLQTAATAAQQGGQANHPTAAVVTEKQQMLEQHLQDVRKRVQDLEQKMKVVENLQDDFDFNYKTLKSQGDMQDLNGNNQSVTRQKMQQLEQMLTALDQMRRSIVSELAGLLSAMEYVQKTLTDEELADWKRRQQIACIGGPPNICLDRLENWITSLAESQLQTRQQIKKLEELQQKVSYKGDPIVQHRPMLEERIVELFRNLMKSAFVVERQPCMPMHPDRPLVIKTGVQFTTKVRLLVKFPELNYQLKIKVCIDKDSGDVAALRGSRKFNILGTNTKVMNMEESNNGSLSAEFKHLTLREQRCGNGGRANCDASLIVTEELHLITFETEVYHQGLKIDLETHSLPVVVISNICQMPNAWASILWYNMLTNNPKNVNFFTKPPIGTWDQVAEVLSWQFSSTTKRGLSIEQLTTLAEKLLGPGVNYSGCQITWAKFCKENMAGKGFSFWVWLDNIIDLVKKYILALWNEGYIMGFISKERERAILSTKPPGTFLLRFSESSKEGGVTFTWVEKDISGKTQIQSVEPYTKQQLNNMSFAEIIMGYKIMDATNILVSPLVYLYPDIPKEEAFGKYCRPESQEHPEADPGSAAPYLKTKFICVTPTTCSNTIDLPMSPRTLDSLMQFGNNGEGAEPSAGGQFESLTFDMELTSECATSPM

Test [9] in a line: ATG_TA_CIS: Attagene CIS-FACTORIAL HepG2 Assay for human TA Basal Promoter (AID 2282964). To be noted: HepG2 Attagene CIS-factorial TA basal promoter reporter; actives raise or lower the signal. Summed up:
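Background internal-marker endpoint from a 52-component HepG2 cis-reporter panel. Cells treated 24 h; reporter transcripts quantified via RT-PCR and CE fluorescence against DMSO baseline.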

The nature of test [10]: ATG_TCF_b_cat_CIS: Attagene CIS-FACTORIAL HepG2 Assay for human T-Cell-Factor with beta-catenin (TCF/b-cat) (AID 2282965). The following applies: HepG2 TCF/beta-catenin cis-reporter transcription, actives raise or lower the signal. In short, it runs like this: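 HepG2 cells transiently transfected with multiple cis-promoter-regulated reporter transcription units, so endogenous transcription factor activity is measured. Reporter mRNA read 24 hours after dosing by RT-PCR, fluorescent labelling and capillary electrophoresis; bidirectional fitting against DMSO.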

A short description of test [11]: ATG_TAL_CIS: Attagene CIS-FACTORIAL HepG2 Assay for human TAL Basal Promoter (AID 2282966).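 Also: background control endpoint measuring basal TAL promoter reporter mRNA not a specific factor.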 The following applies: HepG2 Attagene cis-factorial TAL promoter reporter; actives raise or lower the signal. Summed up:
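RT-PCR plus capillary electrophoresis quantifies reporter mRNA induction in transiently transfected HepG2 cells after 24 h chemical treatment. DMSO serves as negative control and baseline for bidirectional fitting.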

Test [12] in a line: ATG_TGFb_CIS: Attagene CIS-FACTORIAL HepG2 Assay for human Transforming Growth Factor (TGF) (AID 2282967). The following applies: HepG2 Attagene CIS TGFb reporter, mRNA transcription; actives raise or lower the signal. In short, it runs like this: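 Liver HepG2 line, cis-factorial reporter panel, 24 h dosing. Quantitation: RT-PCR products labeled with 6-FAM, cut with HpaI, resolved by capillary electrophoresis; DMSO-referenced bidirectional analysis.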

The nature of test [13]: ATG_VDRE_CIS: Attagene CIS-FACTORIAL HepG2 Assay for human Vitamin D Receptor Element (VDRE) (AID 2282968). To be noted: HepG2 VDRE cis-reporter transcription, actives raise or lower the signal. In short, it runs like this:
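RT-PCR/CE readout of reporter mRNA; HepG2, transient transfection, 24 h dosing; DMSO baseline; bidirectional analysis.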

Test [14] has as its target Nuclear receptor subfamily 1 group I member 3 (Homo sapiens) (UniProt Q14994). As to the kind of experiment: ATG_CAR_TRANS: Attagene TRANS-FACTORIAL HepG2 Assay for human Constitutive Androstane Receptor (CAR) (AID 2282969; active = hit-call score of the fitted dose curve at least 0.9, where 1 is the maximum;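 also: activators raise reporter mRNA above DMSO so AC50 marks induction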). The following applies: HepG2 Attagene TRANS-FACTORIAL CAR reporter. Summed up: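 HepG2 cells transiently transfected with multiplexed GAL4-UAS reporter units expressing chimeric NR-Gal4 proteins; compound exposure 24 h. Reporter mRNA measured by RT-PCR, 6-FAM labelling, HpaI digestion and capillary electrophoresis; gain-of-signal fitted against DMSO baseline.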

In test [15] the target is Estrogen receptor (Homo sapiens) (UniProt P03372). As to the kind of experiment: ATG_ERa_TRANS: Attagene TRANS-FACTORIAL HepG2 Assay for human Estrogen Receptor alpha (ERa) (AID 2282970; active = hit-call score of the fitted dose curve at least 0.9, where 1 is the maximum). To be noted: HepG2 Attagene TRANS ERa GAL4 reporter, mRNA. In short, it runs like this: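 Cells: HepG2, transiently transfected. Construct: GAL4-UAS reporter units regulated by exogenous NR-Gal4 chimeras. Time: 24 h. Detection: reporter mRNA by RT-PCR, capillary electrophoresis, fluorescence. Baseline: DMSO, upward fitting.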
Sequence of Estrogen receptor (Homo sapiens) (P03372 whole entry, looked up, the tested form may be a part): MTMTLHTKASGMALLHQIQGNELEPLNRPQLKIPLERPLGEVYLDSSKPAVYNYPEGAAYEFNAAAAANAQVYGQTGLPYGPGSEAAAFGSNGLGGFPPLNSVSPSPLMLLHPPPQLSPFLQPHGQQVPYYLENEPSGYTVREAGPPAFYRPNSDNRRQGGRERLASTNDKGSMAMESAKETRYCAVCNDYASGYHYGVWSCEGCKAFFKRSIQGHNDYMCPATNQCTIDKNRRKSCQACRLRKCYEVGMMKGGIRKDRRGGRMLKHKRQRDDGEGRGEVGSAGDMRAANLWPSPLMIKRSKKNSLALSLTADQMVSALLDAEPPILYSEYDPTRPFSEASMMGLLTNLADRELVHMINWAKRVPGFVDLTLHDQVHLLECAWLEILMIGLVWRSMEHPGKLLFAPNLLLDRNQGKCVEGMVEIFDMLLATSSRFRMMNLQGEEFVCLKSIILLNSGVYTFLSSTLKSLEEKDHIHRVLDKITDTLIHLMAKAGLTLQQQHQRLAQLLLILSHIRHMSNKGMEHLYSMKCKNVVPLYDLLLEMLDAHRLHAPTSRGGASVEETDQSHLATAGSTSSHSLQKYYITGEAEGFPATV

The target in test [16] is Steroid hormone receptor ERR1 (Homo sapiens) (UniProt P11474). The test can be described thus: ATG_ERRa_TRANS: Attagene TRANS-FACTORIAL HepG2 Assay for human Estrogen-Related Receptor alpha (ERRa) (AID 2282971; active = hit-call score of the fitted dose curve at least 0.9, where 1 is the maximum). To be noted: HepG2 Attagene TRANS reporter, ERRa transactivation. Summed up: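 Reporter transcripts from ERRa-Gal4 chimera activity measured in transiently transfected human HepG2 cells 24 hours after dosing, using RT-PCR with 6-FAM primer extension, HpaI digestion and capillary electrophoresis; DMSO is baseline.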
Sequence of Steroid hormone receptor ERR1 (Homo sapiens) (P11474 whole entry, looked up, the tested form may be a part): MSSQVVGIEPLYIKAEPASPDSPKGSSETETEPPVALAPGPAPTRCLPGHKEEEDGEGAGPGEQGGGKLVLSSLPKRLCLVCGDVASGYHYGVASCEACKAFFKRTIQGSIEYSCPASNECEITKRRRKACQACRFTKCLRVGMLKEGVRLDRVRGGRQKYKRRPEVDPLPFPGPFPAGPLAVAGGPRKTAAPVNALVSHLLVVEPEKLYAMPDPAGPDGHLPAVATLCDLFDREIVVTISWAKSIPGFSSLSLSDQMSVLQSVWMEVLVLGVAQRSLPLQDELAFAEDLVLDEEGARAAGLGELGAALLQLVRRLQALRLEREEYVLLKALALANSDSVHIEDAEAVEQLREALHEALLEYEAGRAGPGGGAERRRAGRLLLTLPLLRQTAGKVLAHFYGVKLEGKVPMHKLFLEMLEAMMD

Test [17] deals with X-box-binding protein 1 (Homo sapiens) (UniProt P17861). The test can be described thus: ATG_Xbp1_CIS: Attagene CIS-FACTORIAL HepG2 Assay for human X-box Binding Protein 1 (XBP1) (AID 2282972). To be noted: HepG2 XBP1 cis-element reporter, Attagene multiplex; actives raise or lower the signal. Summed up: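 HepG2, transient MRTU transfection (cis-promoter driven), 24 h compound exposure. Total RNA → oligo(dT) RT → PCR → 6-FAM labeling → HpaI cut → CE. Bidirectional fit vs DMSO.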
Sequence of X-box-binding protein 1 (Homo sapiens) (P17861 whole entry, looked up): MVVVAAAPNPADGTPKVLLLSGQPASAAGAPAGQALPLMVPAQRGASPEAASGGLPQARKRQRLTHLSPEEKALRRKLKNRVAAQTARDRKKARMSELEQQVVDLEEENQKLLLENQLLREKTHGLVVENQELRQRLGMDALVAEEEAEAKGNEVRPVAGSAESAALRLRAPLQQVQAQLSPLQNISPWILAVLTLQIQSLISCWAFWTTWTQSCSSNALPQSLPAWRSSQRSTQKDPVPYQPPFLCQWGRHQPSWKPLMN

Test [18] can be described thus: ATG_M_19_TRANS: Attagene TRANS-FACTORIAL HepG2 Assay for M19 Transcription Factor (Internal Marker) (AID 2282974; active = hit-call score of the fitted dose curve at least 0.9, where 1 is the maximum). To be noted: HepG2 Attagene TRANS-FACTORIAL M19 internal marker reporter. In short, it runs like this:
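Fluorescence of 6-FAM-labelled reporter cDNA fragments, separated by capillary electrophoresis, served as the readout. These derived from HepG2 cells carrying transfected GAL4-UAS reporter units after 24 h dosing, with DMSO as negative control.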

Test [19] in a line: ATG_SREBP_CIS: Attagene CIS-FACTORIAL HepG2 Assay for human Sterol Regulatory Element Binding (SREBP) (AID 2282962). To be noted: HepG2 Attagene cis-factorial SREBP reporter, mRNA; actives raise or lower the signal. Summed up:
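Transfected HepG2 (cis-regulated reporter library, endogenous TFs) → compound 24 h → total RNA → oligo(dT) RT → reporter-specific PCR → FAM primer extension, HpaI cut → CE fluorescence. Fit bidirectional vs DMSO.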

The target of test [20] is Androgen receptor (Homo sapiens) (UniProt P10275). As to the kind of experiment: ATG_AR_TRANS: Attagene TRANS-FACTORIAL HepG2 Assay for human Androgen Receptor (AR) (AID 2282973; active = hit-call score of the fitted dose curve at least 0.9, where 1 is the maximum). The following applies: HepG2 Attagene TRANS-FACTORIAL AR reporter transcription. In short, it runs like this:
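Transcriptional activity of an exogenous AR–Gal4 fusion read as GAL4-UAS reporter transcript levels in transfected human HepG2 cells after 24 h dosing. Detection via RT-PCR, 6-FAM labelling, HpaI digest and capillary electrophoresis; increase over DMSO baseline.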

“And” between values parts separate entries of the source, which are not always exact repeats. Equal values may be shown once. Records with an inconclusive call do not appear. Where a structure was tested more than once in an assay, its records may differ in their call. The source made the active and inactive calls. The calls were made as follows, unless noted: active = hit-call score of the fitted dose curve at least 0.9, where 1 is the maximum; inactive = score below 0.9.

This note sets out measurements from PubChem BioAssay (EPA / NIEHS).

Sequence of Transcription factor Sp1 (Homo sapiens) (P08047 whole entry, looked up): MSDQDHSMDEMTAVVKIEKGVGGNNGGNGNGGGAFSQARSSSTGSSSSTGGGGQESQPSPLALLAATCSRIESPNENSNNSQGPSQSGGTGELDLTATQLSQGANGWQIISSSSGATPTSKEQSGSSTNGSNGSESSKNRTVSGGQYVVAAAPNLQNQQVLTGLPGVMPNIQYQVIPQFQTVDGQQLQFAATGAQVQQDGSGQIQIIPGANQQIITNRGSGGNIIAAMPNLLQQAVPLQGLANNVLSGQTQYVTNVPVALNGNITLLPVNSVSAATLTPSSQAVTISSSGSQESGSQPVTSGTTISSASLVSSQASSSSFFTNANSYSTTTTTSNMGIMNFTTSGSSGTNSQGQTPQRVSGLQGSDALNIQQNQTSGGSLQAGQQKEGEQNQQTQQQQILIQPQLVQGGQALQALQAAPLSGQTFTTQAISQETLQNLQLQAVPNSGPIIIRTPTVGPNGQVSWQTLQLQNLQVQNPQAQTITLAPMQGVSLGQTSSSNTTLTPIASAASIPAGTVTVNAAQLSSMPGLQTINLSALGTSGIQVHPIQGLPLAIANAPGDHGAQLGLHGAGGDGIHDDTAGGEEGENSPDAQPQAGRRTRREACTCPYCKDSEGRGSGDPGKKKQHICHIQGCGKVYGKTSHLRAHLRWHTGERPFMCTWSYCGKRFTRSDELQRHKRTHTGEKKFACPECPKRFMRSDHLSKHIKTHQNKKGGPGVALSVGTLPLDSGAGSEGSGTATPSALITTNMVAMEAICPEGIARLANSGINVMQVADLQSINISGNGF
Sequence of Paired box protein Pax-6 (Homo sapiens) (P26367 whole entry, looked up): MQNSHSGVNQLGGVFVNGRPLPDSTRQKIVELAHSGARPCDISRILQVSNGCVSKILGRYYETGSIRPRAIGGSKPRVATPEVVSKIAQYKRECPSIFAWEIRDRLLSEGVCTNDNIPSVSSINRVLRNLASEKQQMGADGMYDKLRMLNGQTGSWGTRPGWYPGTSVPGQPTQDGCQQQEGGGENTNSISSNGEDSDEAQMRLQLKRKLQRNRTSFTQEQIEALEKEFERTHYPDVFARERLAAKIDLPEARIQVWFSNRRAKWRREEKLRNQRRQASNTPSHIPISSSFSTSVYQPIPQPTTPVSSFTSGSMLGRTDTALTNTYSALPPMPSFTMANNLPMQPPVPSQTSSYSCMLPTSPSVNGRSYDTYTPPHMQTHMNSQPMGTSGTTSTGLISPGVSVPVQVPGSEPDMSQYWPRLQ
Sequence of Nuclear receptor subfamily 1 group I member 3 (Homo sapiens) (Q14994 whole entry, looked up, the tested form may be a part): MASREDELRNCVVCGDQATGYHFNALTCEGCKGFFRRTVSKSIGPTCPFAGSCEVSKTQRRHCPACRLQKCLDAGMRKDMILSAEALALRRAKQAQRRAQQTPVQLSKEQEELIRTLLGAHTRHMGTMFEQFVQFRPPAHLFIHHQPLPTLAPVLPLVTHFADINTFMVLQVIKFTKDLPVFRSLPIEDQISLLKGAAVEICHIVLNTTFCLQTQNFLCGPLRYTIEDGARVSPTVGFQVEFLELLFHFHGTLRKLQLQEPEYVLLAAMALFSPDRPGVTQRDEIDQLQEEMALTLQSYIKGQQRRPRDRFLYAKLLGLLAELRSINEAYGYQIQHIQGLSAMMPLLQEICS
Sequence of Androgen receptor (Homo sapiens) (P10275 whole entry, looked up, the tested form may be a part): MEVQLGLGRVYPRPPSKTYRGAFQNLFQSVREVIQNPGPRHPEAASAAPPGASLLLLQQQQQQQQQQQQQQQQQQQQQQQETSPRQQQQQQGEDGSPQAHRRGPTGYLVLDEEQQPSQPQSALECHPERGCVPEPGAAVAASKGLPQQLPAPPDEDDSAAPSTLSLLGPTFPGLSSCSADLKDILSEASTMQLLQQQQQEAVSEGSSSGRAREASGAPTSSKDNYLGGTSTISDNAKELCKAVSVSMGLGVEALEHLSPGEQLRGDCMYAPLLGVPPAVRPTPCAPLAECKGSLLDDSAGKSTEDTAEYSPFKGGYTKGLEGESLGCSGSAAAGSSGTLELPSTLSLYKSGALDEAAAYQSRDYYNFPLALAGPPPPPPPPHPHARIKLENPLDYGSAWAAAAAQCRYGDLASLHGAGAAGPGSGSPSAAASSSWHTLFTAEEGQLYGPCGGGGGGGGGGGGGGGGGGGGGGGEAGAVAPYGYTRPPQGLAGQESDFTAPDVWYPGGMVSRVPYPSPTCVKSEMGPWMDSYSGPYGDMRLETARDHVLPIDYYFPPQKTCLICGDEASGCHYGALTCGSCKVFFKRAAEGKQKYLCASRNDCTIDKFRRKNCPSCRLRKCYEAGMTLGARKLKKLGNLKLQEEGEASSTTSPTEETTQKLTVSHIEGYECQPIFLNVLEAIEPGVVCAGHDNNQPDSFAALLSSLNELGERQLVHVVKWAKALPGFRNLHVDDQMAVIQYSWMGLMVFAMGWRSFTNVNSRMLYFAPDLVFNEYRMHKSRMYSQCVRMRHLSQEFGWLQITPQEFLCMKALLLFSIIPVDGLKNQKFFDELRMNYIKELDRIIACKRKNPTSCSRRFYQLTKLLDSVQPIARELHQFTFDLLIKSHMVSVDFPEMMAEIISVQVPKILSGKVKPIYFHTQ

One may read the AC50 as the midpoint of the concentration-response curve, whichever way the signal moves. Take `CC(C)C1(C)N=C(c2nc3ccccc3cc2C(=O)O)NC1=O` (stereo unspecified): the outcome in test [1], in test [2], in test [4], in [5], in test [6] and in test [7] was inactive. Also, the compound was called inactive in test [8], in test [9], in test [10], in test [11], in test [12] and in test [13]. In addition, the outcome in test [14], in test [15], in [16] and in test [17] was inactive. For the same compound, the half-maximal activity concentration (AC50) in [3] was 11.1 µM (active).
On to `Oc1ccccc1-c1ccccc1`, for which the outcome in [1], in [2], in test [6], in test [7], in test [8] and in test [9] was inactive. The outcome in test [10], in test [11], in [12], in test [13], in test [14] and in [17] was inactive. Further, the compound was called inactive in test [18]. The AC50 is 57.7 µM (active) in test [2]; 13.5 µM (active) and 3.11 µM (active) in test [3]; 46 µM (active) in test [6]; 50 µM (active) in [7]; 87.5 µM (active) in test [12]; 38.4 µM (active) in [13]. Further, the AC50 in test [15] was 31.1 µM (active) and 27.8 µM (active).
As to `N#CC(CCc1ccc(Cl)cc1)(Cn1cncn1)c1ccccc1` (stereo unspecified), the outcome in test [1], in test [2], in test [4], in [5], in [6] and in test [7] was inactive. The outcome in test [8], in [10], in [11], in test [12], in test [13] and in test [15] was inactive. Besides, the compound was classed as inactive in test [16], in [17], in test [20] and in test [18]. The figures for the AC50 in test [3], in [19] and in [9] were 1.5 µM (active), 8.22 µM (active) and 16.9 µM (active), respectively.
